# Screening data deposited in PubChem BioAssay by National Center for Advancing Translational Sciences (NCATS).
# An excerpt weighted towards active compounds, which were near 9.4% of everything screened.
# Rab9 promoter act – Rab9 promoter activation; actives 2.8% (n = 320,000); Potency, µM (doses to about 9.22 µM), for inactives: top-dose activation, negative = inhibition, actives largely listed as activators; Huh7 Rab9 promoter-luciferase reporter, luminescence, 24 h; also: % of control where 0% means no effect; nearly all actives have a fitted effect of over 60% in size
#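 Cell-based reporter: Huh7 stable for Rab9 promoter-driven luciferase, plated in reduced-serum medium with 10% FBS at 1500 cells/well, compound-treated 24 h at 37 °C, luminescence read after 10 min reagent.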
# ELG1 genotoxic – genotoxicity induction in ELG1-luciferase HEK293T cells; HEK293T ELG1-luciferase reporter, luminescence, 16 h; Potency, µM (highest dose often 46 µM), for the others: at the highest dose activity change, positive = activation, actives largely listed as activators; actives 1.3% (n = 330,000); AID 504466; also: % of control where 0% means no effect; nearly all actives have a fitted effect of over 60% in size
#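 ELG1-luciferase HEK293T cells, 2,000/well; compound pinned in; 16 hr, 37 °C, 5% CO2; ONE-Glo, 30 min RT; luminescence on CCD imager.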
# FLuc modulator – inhibits or activates purified firefly luciferase, miR-21 counter-screen | P08659 | Potency, µM (titrated, usually from 57.5 µM), inactives show at the highest dose activity change, negative = inhibition, usual class: inhibitors | actives 6.9% (n = 360,000) | purified FLuc, Km substrates, luminescence inhibition;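 also: plate controls were vehicle for no effect and reference inhibitor for full effect; nearly all actives have a fitted effect of over 55% in size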
# Target sequence (P08659 whole entry, looked up): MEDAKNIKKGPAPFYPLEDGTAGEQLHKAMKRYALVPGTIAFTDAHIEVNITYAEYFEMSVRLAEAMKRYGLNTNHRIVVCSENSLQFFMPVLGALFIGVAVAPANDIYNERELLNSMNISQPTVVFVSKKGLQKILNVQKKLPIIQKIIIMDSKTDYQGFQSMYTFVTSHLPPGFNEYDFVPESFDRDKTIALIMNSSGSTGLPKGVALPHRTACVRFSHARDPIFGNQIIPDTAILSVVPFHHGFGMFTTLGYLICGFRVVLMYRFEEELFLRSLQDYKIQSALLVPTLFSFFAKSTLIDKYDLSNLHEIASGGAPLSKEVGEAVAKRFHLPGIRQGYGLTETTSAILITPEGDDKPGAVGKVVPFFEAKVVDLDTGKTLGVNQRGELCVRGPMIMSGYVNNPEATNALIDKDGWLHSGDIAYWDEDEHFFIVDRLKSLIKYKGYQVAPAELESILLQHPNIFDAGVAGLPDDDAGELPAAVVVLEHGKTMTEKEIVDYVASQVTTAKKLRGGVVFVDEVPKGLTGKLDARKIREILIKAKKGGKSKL
#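 Purified P. pyralis luciferase (10nM final) with 10uM D-luciferin and 10uM ATP (Km levels) in 50mM Tris acetate pH 7.5, 10mM Mg acetate, 0.01% Tween-20, 0.05% BSA; qHTS 6-point titration, ~60 µM downward; luminescence read.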
# ELG1 DNA repair – blocks ELG1-dependent DNA repair in HEK293T cells; HEK293T ELG1-luciferase reporter, luminescence, 16 h; DNA damage induced by 5-fluorouridine; Potency, µM (top dose mostly 46.1 µM), for the others: top-dose activity change, negative = inhibition, most hits filed as inhibitors; actives 2.3% (n = 330,000); AID 504467; also: % is scaled to controls: 0 for no effect and ±100 for the full control effect; nearly all actives have a fitted effect of over 55% in size
#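 Reporter activity after DNA damage by 5-fluorouridine is monitored. Compound-treated cells incubate 16 hr at 37 °C, then ONE-Glo is added for 30 min before luminescence reading.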
# NPC1 prom act – activators of NPC1 promoter. Huh7 NPC1 promoter luciferase reporter, 24 h. Potency, µM (doses to about 9.22 µM), for the others: at the highest dose activation, hits mostly activators. AID 485313. actives 2.4% (n = 320,000); also: % of control where 0% means no effect; nearly all actives have a fitted effect of over 60% in size
#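 NPC1 promoter–luciferase Huh7 cells; 24 h compound; luminescence.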
# SMN2 splice enh – SMN2 splice variant enhancement | HEK293 SMN2-luciferase splicing reporter, luminescence, 30-36 h | Potency, µM (top dose mostly 46.1 µM), for inactives: top-dose activity change, positive = activation, most hits filed as activators | actives 2.8% (n = 210,000) | AID 1458; also: % of control where 0% means no effect; nearly all actives have a fitted effect of over 55% in size
#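 qHTS luciferase splicing reporter: luminescence rises when SMN2 exon 7 is included in transfected HEK293 cells. Compound exposure lasted 30-36 h at 37C, with 4.5 mM final sodium butyrate as control, followed by a ONE-Glo read.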
# Numbers without * were called inactive; u = inconclusive; x = not tested or not shown; [ ] = remark or other dose. Calls follow the shape of the dose curve; as a rule, active = well fitted curve in the direction sought with a large enough effect; inconclusive = small, poorly fitted or top-dose-only effect, or another doubt; inactive = no such curve, though single readings can be large; an effect the other way counts as inactive or inconclusive. Potency is read from the fitted curve at half-maximal effect.
SMILES,Rab9 promoter act,ELG1 genotoxic,FLuc modulator,ELG1 DNA repair,NPC1 prom act,SMN2 splice enh
CC1CN(CC(=O)Nc2cc(S(=O)(=O)N3CCCC3)ccc2Cl)CC(C)O1 (centres undefined),-4%,-4%,0%,u,-3%,-12%
COc1ccc(C)cc1-n1nnc(C(=O)Nc2cccc(SC)c2)c1C,x,x,-3%,x,x,x
Cc1ccc(-c2onc(C)c2C)cc1S(=O)(=O)NCc1ccco1,x,x,0%,x,x,x
Cc1cn2c(=O)cc(COC(=O)COc3ccc(C)c(C)c3)nc2s1,x,x,4%,x,x,x
COc1cccc(-c2ccc3c(N)c(C(=O)NC4CC4)sc3n2)c1,u,u,3µM*,u,2µM*,x
Cc1ccc(Nc2nc(C3CC3)cs2)cc1,3.5µM*,8.2µM*,3.8µM*,u,4µM*,4µM*
NS(=O)(=O)c1ccc(CCNC(=O)c2cc(-c3ccc(Br)cc3)nc3ccccc23)cc1,-1%,-9%,u,u,-8%,11%
NC(=O)[C@H]1CC2(CC(c3cccc(NC(=O)COc4ccc(Cl)cc4)c3)=NO2)CN1C(=O)CC(c1ccccc1)c1ccccc1 (some centres undefined),-11%,-13%,u,u,-10%,x
CCN(c1ccccc1)S(=O)(=O)c1ccc(Cl)c(NC(=O)CNCc2ccccc2OC)c1,x,-13%,x,18µM*,x,x
Cc1ccc(CNC(=O)Nc2cccc(C)c2)cc1,2.8µM*,u,9.5µM*,u,u,u
COC(=O)c1cccc(C(=O)Nc2ccc(C)cc2)n1,u,10%,12µM*,u,3.5µM*,-4%
CCOc1ccc(OCC)c(NC(=O)Cn2ncc3c4ccccc4n(Cc4ccccc4)c3c2=O)c1,x,x,-10%,x,x,2%
CCCCc1nc2c(c3c1C[C@H](C)OC3)CN(S(=O)(=O)c1c(C)noc1C)CC2,x,x,x,x,x,4%[9.22 µM]
COc1cc(C2Nc3cccc4cccc(c34)N2)cc(OC)c1OC(C)=O,2%,5%,17µM*,-4%,-2%,4%
CCc1ccccc1NC(=O)c1ccc2nc(C(C)C)oc2c1,x,x,-2%,x,x,x
COc1ccc(NC(=O)c2cc3c(=O)n(Cc4ccco4)ccc3nc2C)cc1,x,x,-6%,x,x,x
Cc1ccc2[nH]c3c(N4CCCCCC4)ncnc3c2c1,-15%,-27%,19µM*,10µM*,-6%,-69%
CCOC(=O)Cn1c(=O)n(C2CCCCC2)c2nc(-c3c(F)cccc3Cl)nc(C(N)=O)c21,x,x,-6%,x,x,x
COc1ccc([C@H]2CC(=O)C=C(c3cccc(Cl)c3O)C2)cc1OC,-4%,0%,1%,u,-2%,x
Cc1cc(O)c(C=O)c2c1C(=O)Oc1c(COC(=O)/C=C/C(=O)O)c(O)c(C(=O)O)c(C)c1O2,x,x,x,x,x,-15%
O=C(NCCCc1nc2ccccc2n1Cc1cccc(Cl)c1)c1ccco1,x,x,-9%,x,x,-8%
C/C(=N\NC(=O)c1ccccc1)c1ccc(-n2ccnc2)cc1,1%,1%,-19%,u,1%,x
CCOc1ccc(CCNC(=O)c2cc(-c3ccccc3)c(N3CCOCC3)s2)cc1OCC,2%,-9%,1%,16µM*,3%,x
CCCCN1C(C)=CC(=C2C(=O)c3ccccc3C2=O)C=C1C,0.4µM*,0.82µM*,1.5µM*,u,0.5µM*,-25%
O=C(O)CCC(=O)c1ccc2ccc3cccc4ccc1c2c34,-4%,4%,21µM*,-3%,-1%,-13%[9.22 µM]
SMILES,Rab9 promoter act,ELG1 genotoxic,FLuc modulator,ELG1 DNA repair,NPC1 prom act,SMN2 splice enh
CCc1ccc(-n2nc(CO)c(C(=O)NCCc3ccccc3)n2)cc1,x,x,0%,x,x,4%
Clc1ccc(-c2nc(Cc3ccccc3)no2)cc1,u,21µM*,12µM*,u,u,0%
C=CCSc1cc(C)nc2c(-c3ccccc3)cnn12,3.5µM*,u,3.4µM*,u,21%,x
Clc1ccc2nc(CSCc3ccccc3)cn2c1,2µM*,u,7.6µM*,u,1.6µM*,13µM*
COc1cccc(NC(=O)c2cc(-c3ccc(C)o3)nc3ccccc23)c1,22%,2%,u,-7%,18%,x
CC(=O)Nc1cccc(-c2nc3ccc(NC(C)=O)cc3[nH]2)c1,-4%,1%,15µM*,25%,4%,-16%
CCCCN(CC)CCCn1cnc2c([nH]c3ccc(Cl)cc32)c1=O,x,x,-3%,x,x,1%
COc1cccc2cc(C(=O)N3CCc4ccccc4C3)c(=O)oc12,6%,u,17µM*,u,0%,-5%
COc1ccc(N=Nc2nc3cc(Br)c(Br)cc3n2C)c(OC)c1,0%,-19%,5.4µM*,-2%,0%,17%
CCCCC(C(=O)NC1CCCC1)N(Cc1ccco1)C(=O)Cn1nnc(-c2ccc(F)cc2)n1 (centres undefined),-3%,-14%,7%,16µM*,-4%,-4%
COc1ccc(N2CCN(C(=O)c3cnn(-c4ccc(OC)cc4)c3C3CCN(C(=O)OC(C)(C)C)CC3)CC2)cc1,x,x,-2%,x,x,x
O=C(O)C(=O)/C(=C\c1ccc([N+](=O)[O-])cc1)c1ccc2ccccc2n1,u,20%,u,u,9%,13µM*
Cc1cccc(NC(=S)NNC(=O)c2sccc2C)c1,u,u,15µM*,u,1%,-13%
C(=N\Nc1nc(-c2ccccc2)cs1)/c1ccncc1,u,6%,11µM*,u,3.2µM*,x
NCCCC(O)(P(=O)(O)O)P(=O)(O)O,x,x,x,x,x,-3%
c1ccc(N2CCN(Cc3nnc(-c4ccc5c(c4)OCO5)o3)CC2)cc1,x,x,1%,x,x,-1%
Cc1cc(N/N=C/c2ccc(F)cc2)nc(-n2nc(C)cc2C)n1,-8%,-12%,-3%,u,-5%,x
Cc1cc(C(=O)Cn2ncc(Cl)c(Cl)c2=O)c(C)n1CC(F)(F)F,13%,-15%,15µM*,u,-8%,u
COc1ccccc1C(=O)Nc1ccc2c(c1)CCCN2C(=O)c1ccccc1,4%,-2%,9.5µM*,u,1%,x
CCN(CC)c1ccc(/C=C(/C#N)c2nc3ccccc3[nH]2)c(OC(C)C)c1,u,17%,2.7µM*,u,21%,-65%
CN(CCCS(=O)(=O)[O-])c1ccc(/C=C/c2ccc3ccccc3[n+]2C)cc1,-3%,-1%,-11%,4%,-5%,x
CN(CCc1ccccn1)C(=O)CCc1nnc(CCCc2ccccc2)o1,u,u,15µM*,u,u,x
Cn1cc(Cl)c(C(=O)N/N=C/c2ccc3c4c(cccc24)CC3)n1,1.4µM*,u,0.54µM*,u,2µM*,x
CCOC(=O)c1c(S(=O)(=O)NCC(=O)N(C)Cc2ccccc2)c(C)n(C)c1C,x,x,-5%,x,x,x
CC(NC(=O)c1ccc2c(c1)CCN2S(=O)(=O)c1ccccc1)c1ccccc1 (centres undefined),x,x,5%,x,x,-2%
O=C(Nc1nnc(-c2ccccc2Cl)o1)c1nc2ccccc2s1,-2%,u,-5%,u,-1%,10%
O=C(NCC(c1cccnc1)N1CCN(Cc2ccccc2)CC1)C(=O)Nc1ccc(Cl)cc1 (centres undefined),x,x,-10%,x,x,x
